# High-throughput results: PubChem, National Center for Advancing Translational Sciences (NCATS)
# This is a sample that favours compounds with a hit; in the whole collection about 19% have one here.
# HT1080NT lethal: kills 2HG-producing HT-1080-NT fibrosarcoma cells; 360,000 compounds, 1.6% hits; HT-1080-NT fibrosarcoma viability, CellTiter-Glo ATP luminescence, 48 h; AID 686970; Potency, µM (top dose mostly 46.1 µM), inactives show at the top dose activity, negative = less viability, most hits filed as cytotoxic;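 further: NT is the 2HG producing partner of a matched IDH1 knockdown line; 0% = DMSO-treated cells and -100% = media-only wells without cells; nearly all actives have a fitted effect of over 55% in size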
#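 750 cells/well, RPMI + 5% FBS; 2 h settle, compound pin-transfer, 48 h at 37 degrees C. CellTiter-Glo 10 min RT, luminescence. Normalized to DMSO and media-only wells.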
# DT40 TDP1 CPT: growth inhibition of DT40 Tdp1-/-;hTDP1 cells with camptothecin (screen for TDP1 inhibitors). chicken DT40 Tdp1-/-;hTDP1 cells + 20 nM CPT, ATP luminescence, 48 h. Potency, µM (highest dose often 46.2 µM), inactives show at the highest dose activity change, negative = growth inhibition, most hits filed as inhibitors. 420,000 compounds, 12% hits. AID 686979; further: nearly all actives have a fitted effect of over 55% in size
#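 Chicken DT40 Tdp1-/- cells complemented with human TDP1, 400 cells/well, exposed to compounds plus 20 nM camptothecin for at least 48 h at 37 C; viability read as ATP content by CellTiter-Glo luminescence.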
# KB-V1 cytotox: KB-V1 MDR subline cytotoxicity. Potency, µM (titrated, usually from 46.1 µM), most hits filed as cytotoxic. 400,000 compounds, 3.4% hits. KB-V1 MDR cells viability, CellTiter-Glo, 72 h. AID 1347076; further: nearly all actives have a fitted effect of over 60% in size
#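 KB-V1 cells (P-gp-expressing MDR subline of KB-3-1) in phenol-red-free DMEM with 10% FBS were exposed to library compounds over a concentration series for 72 h at 37 degrees C. Viability read by CellTiter-Glo luminescence; concentration-effect curves fitted after normalization.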
# HT1080 IDH1KD tx: kills HT-1080 cells with IDH1 knockdown. HT-1080 IDH1 knockdown viability, ATP luminescence, 48 h. Potency, µM (series often up to 46.1 µM), inactives show at the top dose activity, negative = toxicity, hits mostly cytotoxic. 360,000 compounds, 2% hits;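 further: 0% = DMSO wells and -100% = cell-free medium wells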
#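 Luminescent ATP read-out (CellTiter-Glo, 10 min at room temperature) after 48 h compound exposure at 37 °C gave viability of IDH1-knockdown HT-1080 cells. Activity was normalised to DMSO and cell-free wells, then fitted as concentration-response curves.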
# KB-3-1 cytotox: kills parental KB-3-1 adenocarcinoma cells; KB-3-1 viability, CellTiter-Glo ATP luminescence, 72 h; Potency, µM (titrated, usually from 46.1 µM), actives largely listed as cytotoxic; 400,000 compounds, 1.4% hits; AID 1347075; further: nearly all actives have a fitted effect of over 60% in size
#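 Cells are dispensed, compounds pinned in, plates held at 37 °C for 72 h, then CellTiter-Glo is added and luminescence read after 10 minutes. Cell line: parental KB-3-1 in phenol-red-free DMEM, 10% FBS.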
# TDP1 cell noCPT: qHTS for Inhibitors of human tyrosyl-DNA phosphodiesterase 1 (TDP1): qHTS in cells in absence of CPT; Potency, µM (titrated, usually from 46.2 µM), without a hit: at the top dose activity change, negative = growth inhibition, usual class: inhibitors; AID 686978, 2013; DT40 Tdp1-/- hTDP1 cells, no CPT, ATP luminescence, 48 h; 420,000 compounds, 15% hits; further: nearly all actives have a fitted effect of over 55% in size
#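 Growth kinetics read by CellTiter-Glo luminescence after ≥48 hr at 37 °C. Cells: DT40 Tdp1-/- stably carrying human TDP1, 400 per well, compound exposure in the absence of CPT (DMSO vehicle).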
# An asterisk follows results filed as active; i = inactive; u = inconclusive; x = no result shown; ! = not active in a repeat; [ ] = another dose, or the depositor's remark. The call rests on the fitted dose curve; in most records, active means well fitted curve in the direction sought with a large enough effect; inconclusive means small, poorly fitted or top-dose-only effect, or another doubt; inactive means no such curve, though single readings can be large; an effect the other way counts as inactive or inconclusive. Unless noted, on the % scale 0 is the no-effect control and ±100 the full control effect; potency means the concentration at half of the fitted maximal effect.
SMILES,HT1080NT lethal,DT40 TDP1 CPT,KB-V1 cytotox,HT1080 IDH1KD tx,KB-3-1 cytotox,TDP1 cell noCPT
CS(=O)(=O)Nc1ccc(-c2ccc3nccn3c2)cc1,u,u,i,3%,i,-17%
CC(=NO)c1ccc2c(c1)C(=NO)c1ccccc1-2,25%,16µM*,i,17%,i,21µM*
Cc1c(Cc2ccccc2)c(=O)[nH]c(=O)n1C,6%,-6%,i,4%,i,-3%
CC1=C(C(=O)Nc2ccc(F)cc2)C(c2ccc(N(C)C)cc2)NC(=O)N1 (centres undefined),x,2%,i,x,i,-13%
COCCCn1c(C)nc2c(c1=O)c1nc3ccccc3nc1n2CCc1ccccc1,u,u,u,21%,i,16µM*
Cc1ccc2nc(Cl)c3cc(C(=O)NCCCN4CCCC4)sc3c2c1,18µM*,5.8µM*,i,u,u,5.8µM*
COc1ccc(NS(=O)(=O)c2ccc(-c3coc(C)n3)cc2)cc1,u,u,u,-6%,u,-25%
CC1Oc2ccccc2N(CC(=O)Nc2ccc(F)cc2)C1=O (centres undefined),-2%,u,i,1%,i,-22%
Cc1ccc(Cl)cc1N=C(N)N=C(N)N,8%,u,i,7%,i,u
CCOc1ccc(CCNC(=O)c2nn(C)c3c2CSc2ccc(C)cc2-3)cc1OCC,x,u,u,x,i,13µM*
CC(C)Oc1ccc2c(=O)c(-c3ccccc3)coc2c1,u,u,u,9%,i,18µM*!
Cc1ccc(O)c(CP(=O)(c2ccccc2)c2ccccc2)c1,3%,u,u,4%,i,u
COC(=O)C1CCCN1S(=O)(=O)c1ccccc1NC(=O)c1cc(OC)c(OC)c(OC)c1 (centres undefined),18%,15µM*,i,-2%,i,-30%
CC1(C)SC(=S)N(/N=C/c2ccccc2)C1N(O)C(=O)Nc1ccc([N+](=O)[O-])cc1 (centres undefined),u,16µM*,i,u,u,18µM*
O=C(Nc1ccccc1)c1cc(S(=O)(=O)Nc2cccnc2)ccc1Cl,9%,-6%,i,23%,i,-17%
Cc1cccc(Cc2cnc(NC(=O)c3ccc(C)o3)s2)c1,-4%,u,i,u,u,u
Cc1ccc(S(=O)(=O)N2CCN(C(=O)c3ccnn3C)CC2)cc1C,-2%,1%,i,1%,i,14%
CCc1ccccc1NC(=O)N1CCc2ccccc2C1,20%,20%,i,19%,i,19%
COc1ccc(CNC(=O)OC23CN(C(=O)OC(C)C)N(C(=O)OC(C)C)CC2(O)CN(S(=O)(=O)c2ccc(C)cc2)C3)cc1OC (centres undefined),-5%,u,i,-7%,i,u
O=C(Nc1ccc2nn(-c3ccccc3)nc2c1)c1ccc(-c2cccc(Cl)c2)o1,x,-25%,i,x,i,u
CCOc1cccc(C(=O)NC(=S)Nc2cccc(NC(=O)c3ccccc3Cl)c2)c1,1%,u,i,-6%,i,21µM*
COc1cccc(NC(=O)COC(=O)CNS(=O)(=O)c2c(F)cccc2F)c1,6%,-1%,i,1%,i,-17%
COc1ccccc1Nc1nc(N)nc(CSc2nccc(C)n2)n1,2%,3%,i,3%,i,-1%
CCn1cc2nc(SCc3cccc(C(F)(F)F)c3)n(CCc3ccccc3)c(=O)c2n1,x,23µM*,u,x,i,13µM*
COc1ccc2c(c1)sc(=NC(=O)CS(=O)(=O)c1ccc(F)cc1)n2C,-1%,u,i,1%,i,21µM*
SMILES,HT1080NT lethal,DT40 TDP1 CPT,KB-V1 cytotox,HT1080 IDH1KD tx,KB-3-1 cytotox,TDP1 cell noCPT
CCOC(=O)[C@]12CCC=C1N(Cc1cccc3ccccc13)C(=O)[C@H](CC(=O)NCCc1ccccc1OC)C2,-23%,u,15µM*,-15%,u,18µM*
CCCS(=O)(=O)NC(=O)C1(C)CCCN(C(=O)c2ccccc2C(F)(F)F)C1 (centres undefined),u,-19%,i,25%,i,1%
Nc1ccccc1O,21µM*,u,i,18µM*,i,16µM*
CCCS(=O)(=O)c1nnnn1-c1cccc(OC)c1,10µM*,3.7µM*,i,6.3µM*,i,5.2µM*
O=[N+]([O-])c1ccc(OCn2cncn2)cc1,2%,-11%,i,-1%,i,-19%
O=C(CCNS(=O)(=O)c1cccc2nonc12)NC1CCCc2ccccc21 (centres undefined),-4%,2%,23µM*,-8%,i,-17%
Cc1ccc(Cl)cc1N1CCN(C(=O)c2cn(C3CCCCC3)c(=O)c3c2c2ccccc2n3C)CC1,x,23µM*,i,x,i,18µM*
CCC1CCCCN1CCCNC(=O)c1ccc(/C=C2/Sc3ccccc3NC2=O)cc1 (centres undefined),u,u,i,-1%,i,3.7µM*
CN1C(=O)[C@H](Cc2ccc([N+](=O)[O-])cc2)NC1=S,-9%,u,i,-8%,i,u
COc1cccc(NC(=O)Cn2c(=O)n(-c3ccccc3)c(=O)c3sccc32)c1,-2%,u,i,-8%,u,13µM*
CCCc1oc2ccc(NS(=O)(=O)c3ccc(OC)cc3)cc2c1C(=O)OCC,x,1.8µM*,x,x,x,1.2µM*
O=C(c1cccnc1)C1CCCN(Cc2ccc3c(c2)CN(C(=O)c2cccs2)CCO3)C1 (centres undefined),x,-7%[9.04 µM],x,x,x,u
Cc1ccc2nc(CCl)[n+]([O-])c(-c3ccccc3)c2c1,-11%,26µM*,i,-8%,i,16µM*
Cc1ccc(Sc2ccc(CN3CCCC3)cc2[N+](=O)[O-])cc1,-17%,6.5µM*,i,-9%,i,5.8µM*
CC1Oc2ccccc2N(CC(=O)NCCc2ccccc2)C1=O (centres undefined),0%,-6%,16µM*,-2%,i,-21%
Nc1ccc2c(c1)C(=O)c1ccc(Br)cc1-2,6%,-7%,i,2%,i,9%
CCc1cc(C(=O)NCc2c(C)ncc3c2CCN(C(=O)C2=CCCC2)C3)no1,x,12%[9.04 µM],x,x,x,-11%
